Test systems include NCI-H23 lung; NCI-H226 lung; NCI-H322M lung; HOP-62 NSCLC; NCI-H460 lung; HOP-92 NSCLC; NCI-H522 lung; A549/ATCC NSCLC; 786-0 renal; COLO 205 colon.
Common to all, as to assay: NCI-60 one-dose screen, 48 h (100 = growth as untreated, 0 = no growth, -100 = all killed)
Holding throughout (conditions): 10 µM unless noted

This is part of a sample that, as a whole, favours compounds with a hit. Of some 83,000 tested, about 20% had one in any assay.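 Activity criterion: percent growth below 10, measured after cells in 96-well plates were exposed to a single compound concentration for 48 hours.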 Unmarked numbers belong to inactive results. Activity calls are given as the source filed them.

With `Nc1ccc(-c2csc(-n3[nH]c(=O)ccc3=O)n2)cc1`, the growth is 98% in the assay with NCI-H23 lung; 92.2% with NCI-H226 lung; 103% in the assay with NCI-H322M lung; 107% with HOP-62 NSCLC; 102% in the assay on NCI-H460 lung; 103% in the assay with HOP-92 NSCLC. The growth is 93.4% in the assay with NCI-H522 lung, 101% in the assay on A549/ATCC NSCLC, 87.1% in the assay with 786-0 renal and 109% with COLO 205 colon.
For the compound `CCN1CCN(CC(=O)Nc2ccc(-c3cn4c(n3)sc3cc(Oc5ccnc(C(=O)NC)c5)ccc34)cc2)CC1`, the growth in the assay on NCI-H23 lung is 97.1%; in the assay with NCI-H226 lung, 105%; in the assay on NCI-H322M lung, 75.9%; with HOP-62 NSCLC it was 66.1%; with NCI-H460 lung it was 48.7%; with HOP-92 NSCLC, 54.6%. The growth in the assay on NCI-H522 lung was 83.7%; in the assay on A549/ATCC NSCLC it was 78.2%; in the assay on 786-0 renal, 75.3%; with COLO 205 colon, 51.8%.
Turning to `COc1ccc(Oc2nc(Nc3ccc(N4CCOCC4)cc3)ncc2NC(=O)Nc2cc(OC)cc(OC)c2)cc1`, the growth was 33.2% in the assay with NCI-H23 lung; 32.7% with NCI-H226 lung; 23.3% in the assay with NCI-H322M lung; 48.2% with HOP-62 NSCLC; -36.5% (active) in the assay on NCI-H460 lung; -11.5% (active) in the assay with HOP-92 NSCLC. In addition, the growth in the assay on NCI-H522 lung was 4.69% (active); in the assay on A549/ATCC NSCLC it was 2.22% (active); in the assay on 786-0 renal it was 22.5%; with COLO 205 colon, -54.8% (active).
As for `CC(=O)/C(=C/c1ccc([N+](=O)[O-])cc1)C(=O)c1ccccc1`, the growth in the assay on NCI-H23 lung is 88.1%; in the assay with NCI-H226 lung it was 81.5%; with NCI-H322M lung it was 100%; in the assay on HOP-62 NSCLC, 79.8%; in the assay on NCI-H460 lung, 107%; in the assay on HOP-92 NSCLC, 70.1%. For the same compound, the growth with NCI-H522 lung was 52%; in the assay on A549/ATCC NSCLC it was 83.6%; in the assay with 786-0 renal it was 92.5%; in the assay with COLO 205 colon, 90%.
As to `CN1CCN(c2ccc3nc4c(nc3c2C(F)(F)F)C(=O)c2ncccc2C4=O)CC1`, the growth is -39.7% (active) with NCI-H23 lung; -78.9% (active) in the assay on NCI-H226 lung; 36.6% in the assay with NCI-H322M lung; -63.3% (active) in the assay on HOP-62 NSCLC; -56.6% (active) with NCI-H460 lung; 27.5% in the assay on HOP-92 NSCLC. The values for the growth in the assay on NCI-H522 lung, in the assay with 786-0 renal and in the assay with COLO 205 colon were -67.5% (active), 36.7% and -95% (active), respectively.
As to `O=C1/C(=C/c2ccc(O)c(O)c2)COc2ccc(-c3ccccc3)cc21`, the growth with NCI-H23 lung is 35.8%; with NCI-H226 lung it was 36.2%; in the assay with NCI-H322M lung it was 54.8%; in the assay on HOP-62 NSCLC, 77.5%; in the assay with NCI-H460 lung, 13.7%; in the assay with HOP-92 NSCLC, 1.73% (active). Also, the growth in the assay on NCI-H522 lung is -67.2% (active); with A549/ATCC NSCLC, 31.8%; in the assay on 786-0 renal, 24.8%; in the assay on COLO 205 colon, 5.4% (active).
On to `COc1ccc(/C(C)=C(/c2ccc(OCCCN(C)C)cc2)c2ccc(OC(=O)c3ccccc3)cc2)cc1`, for which the growth in the assay with NCI-H23 lung is 82.2%; with NCI-H226 lung, 102%; in the assay on NCI-H322M lung it was 87%; in the assay with HOP-62 NSCLC it was 92.3%; in the assay with NCI-H460 lung, 67.1%; in the assay with HOP-92 NSCLC, 52.5%. Further, the growth is 75.1% with NCI-H522 lung, 69.4% with A549/ATCC NSCLC, 73% in the assay on 786-0 renal and 94.4% in the assay on COLO 205 colon.
For `O=C(NC(Cc1nnc2n(Cc3ccccc3)c(=O)c3c4c(sc3n12)CCCC4)c1ccccc1)c1ccccc1` (configuration not stated), the growth was 90.9% with NCI-H23 lung; 113% in the assay on NCI-H226 lung; 93.3% in the assay with NCI-H322M lung; 71.1% with HOP-62 NSCLC; 94.4% in the assay on NCI-H460 lung; 74.6% in the assay with HOP-92 NSCLC. The figures for the growth with NCI-H522 lung, in the assay on 786-0 renal and in the assay on COLO 205 colon were 94.8%, 81% and 107%, respectively.
On to `CCN(CC)c1ccc(/C=N/NC(=O)Cc2ccc(Nc3ccnc(C(F)(F)F)c3)cc2)c(O)c1`, for which the growth was 19.1% with NCI-H23 lung; 19.4% in the assay with NCI-H226 lung; 25.9% in the assay with NCI-H322M lung; 24.5% in the assay on HOP-62 NSCLC; 8.96% (active) with NCI-H460 lung; 54.1% in the assay on HOP-92 NSCLC. Besides, the growth is 33.9% in the assay with NCI-H522 lung, 23.4% with A549/ATCC NSCLC, 1.44% (active) in the assay with 786-0 renal and 64.9% with COLO 205 colon.
Consider `COc1cccc(C(=O)NNc2nc(Cl)nc(Cl)n2)c1`, for which the growth with NCI-H23 lung is 99.1%; in the assay on NCI-H226 lung it was 105%; in the assay with NCI-H322M lung, 98.5%; in the assay on HOP-62 NSCLC, 104%; in the assay on NCI-H460 lung, 107%; in the assay on HOP-92 NSCLC it was 98.3%. In addition, the growth is 100% in the assay on NCI-H522 lung, 105% with A549/ATCC NSCLC, 101% in the assay on 786-0 renal and 107% in the assay with COLO 205 colon.
Regarding `NC(=O)c1c(NC(=O)c2cccs2)sc2c1CCC(=O)C2`, the growth with NCI-H23 lung was 20.4%; with NCI-H226 lung it was 82.9%; with NCI-H322M lung it was 77.2%; in the assay with HOP-62 NSCLC, 84.6%; with NCI-H460 lung, 87.5%; with HOP-92 NSCLC, 36.7%. Besides, the growth in the assay with NCI-H522 lung is -0.894% (active); in the assay with A549/ATCC NSCLC, 84.8%; in the assay on 786-0 renal, 76%; with COLO 205 colon it was 34.2%.
In the case of `O=C(N/N=C\c1ccccc1S(=O)(=O)O)N/N=C/c1ccccc1S(=O)(=O)O`, the growth in the assay with NCI-H23 lung was 102%; in the assay with NCI-H226 lung, 105%; in the assay with NCI-H322M lung, 99.3%; in the assay with HOP-62 NSCLC, 101%; in the assay on NCI-H460 lung it was 98.5%; in the assay on HOP-92 NSCLC it was 96.8%. For the same compound, the figures for the growth with NCI-H522 lung, with 786-0 renal and in the assay on COLO 205 colon were 98.5%, 95% and 106%, respectively.
As to `CC(C)(C)c1cc(Cl)c(O)c(CNCCO)c1`, the growth in the assay with NCI-H23 lung was 112%; in the assay on NCI-H226 lung, 98.5%; with NCI-H322M lung it was 118%; in the assay with HOP-62 NSCLC it was 101%; in the assay with NCI-H460 lung, 101%; in the assay on HOP-92 NSCLC, 90.8%. The growth is 106% in the assay with NCI-H522 lung, 109% in the assay with A549/ATCC NSCLC, 102% in the assay on 786-0 renal and 112% with COLO 205 colon.

Source of the values: PubChem BioAssay (NCI).
